Compound activity from PubChem BioAssay.
hcDAF12 agonist = activates DAF-12 receptor from parasite H. contortus | HEK293 hcDAF-12 lit1-tk-luc reporter, luminescence; 0% DMSO, 100% Δ7-dafachronic acid | activation, % at 6.8 µM | 1.4% of 370,000 active | AID 652067;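 active means activation above the mean of all tested compounds plus 3 SD, cut at about 5.5% in these data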
APP 5'UTR act = activates APP 5'UTR luciferase reporter; activation, % at 2 µM; SH-SY5Y APP 5'UTR luciferase reporter, luminescence; zero percent = DMSO vehicle wells; 1% of 190,000 active; AID 1276;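 active means activation above a set limit, based on mean plus 3 SD of controls, cut at about 140% in these data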
hgDAF12 agonist = activates the H. glycines DAF-12 receptor ligand-binding domain; HEK293 GAL4-hgDAF12 UAS-luciferase reporter, agonist luminescence; normalized to butyrate control; activation, % at 6.8 µM; 1.8% of 370,000 active;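 active means activation above a cutoff set at the mean of all screened compounds plus 3 SD, cut at about 10% in these data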
NF-kB expr up = compounds increasing NF-kB expression in human neuronal cells; AID 1239; NF-kB reporter expression; hits give high values; fold change at 12.5 µM; 1.6% of 190,000 active; in the data active means fold change above about 3.3
ssDAF12 agonist = S. stercoralis DAF-12 activation, primary screen. HEK293 ssDAF-12/GRIP1 lit1-tk-luc reporter, luminescence; % of 3 µM dafachronic acid response. activation, % at 6.8 µM. 1% of 370,000 active;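 active means activation above the mean over all tested compounds plus 3 SD, cut at about 0.9% in these data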
Of the large screens only hits and unclear results are named; the others gave an inactive call. A selection: hits, their analogues and other compounds. The true share with any hit is near 3.4%.

COC(=O)c1ccccc1NC(=O)c1cc2ccccc2o1	none (no result: APP 5'UTR act, NF-kB expr up)
COc1nc(-c2ccccc2)ccc1-c1noc(-c2ccco2)n1	NF-kB expr up 3.7
COC(=O)[C@]12C[C@H](CC(=O)NCc3ccc(OC)c(OC)c3)C(=O)N(Cc3ccc4c(c3)OCO4)C1=C[C@H](C(C)(C)C)O[C@@H]2C	none (no result: APP 5'UTR act, NF-kB expr up)
C=CCc1ccc(OCc2ccc(C(=O)OC)o2)c(OC)c1	NF-kB expr up 3.4
O=C(OCc1ccccc1)[C@H](Cc1ccccc1)NC(=O)[C@@H]1CC=C[C@@H]2CCN(C3CCCCC3)C(=O)[C@@H]21	none (no result: APP 5'UTR act, NF-kB expr up)
O=C1c2ccccc2C(c2nnnn2Cc2ccccc2)N1CCc1ccccc1F (stereo not drawn)	hgDAF12 agonist 11 (no result: APP 5'UTR act, NF-kB expr up)
CCOc1cccc2cc(-c3csc(NC(=O)CCC(=O)NCCCN4CCC(C)CC4)n3)c(=O)oc12	APP 5'UTR act 176, NF-kB expr up 5.5 (no result: hcDAF12 agonist, hgDAF12 agonist, ssDAF12 agonist)
CC(C)Oc1cccc(C(=O)C2CCCN(C(=O)c3ccsc3)C2)c1 (stereo not drawn)	none
Oc1sc(C=Nc2ccccc2)c2ccccc12	APP 5'UTR act 153, NF-kB expr up 8.1
CCOc1cccc2cc(-c3csc(NC(=O)CCC(=O)NCCN4CCCCC4C)n3)c(=O)oc12 (stereo not drawn)	APP 5'UTR act 178, hgDAF12 agonist 23, NF-kB expr up 6.8
CS(=O)(=O)c1nc(-c2ccc(Br)cc2)cc(-c2ccccc2)c1C#N	none
Cc1ccc2nc3ccc(N4CCCCCCC4)nn3c(=O)c2c1	none
O=C(NCC1CCCO1)c1ccc(-c2ccccc2Cl)o1 (stereo not drawn)	hgDAF12 agonist 13 (no result: APP 5'UTR act, NF-kB expr up)
Cc1cc(C(=O)Nc2sc3c(c2C#N)CCCCC3)cs1	APP 5'UTR act 159, NF-kB expr up 4.2 (no result: hcDAF12 agonist, hgDAF12 agonist, ssDAF12 agonist)
CC(C)(C)NC(=O)C(c1cccnc1)N(C(=O)c1cccs1)c1ccc(C(C)(C)C)cc1 (stereo not drawn)	none (no result: APP 5'UTR act, NF-kB expr up)
CCOc1ccc(-n2c(COc3ccccc3)nnc2SCc2nc3ccccc3[nH]2)cc1	none (no result: APP 5'UTR act, NF-kB expr up)
C/C(Cn1cnc([N+](=O)[O-])n1)=N\NC(=O)c1cccc(F)c1	hgDAF12 agonist 11
c1nc(NC[C@@H]2CCCO2)c2cc(-c3ccc4c(c3)OCO4)ccc2n1	none (no result: APP 5'UTR act, NF-kB expr up)
O=C(Cn1cc(S(=O)(=O)Cc2ccccc2F)c2ccccc21)N1CCOCC1	hgDAF12 agonist 11 (no result: APP 5'UTR act, NF-kB expr up)
CCc1cccc(CC)c1NC(=O)/C(C#N)=C/c1ccccc1C(F)(F)F	NF-kB expr up 3.4
COc1ccc(-c2c(C)nc3c(-c4ccsc4)cnn3c2N)cc1	none (no result: APP 5'UTR act, NF-kB expr up)
COc1ccc(-c2ccc(SCC(=O)c3cccs3)nn2)cc1	none
CCn1c(Cc2cccs2)nnc1SCC(=O)c1ccc(Cl)cc1	none (no result: APP 5'UTR act, NF-kB expr up)
O=C(CSc1nnc(-c2ccncc2)o1)Nc1cccc(F)c1	none (no result: APP 5'UTR act, NF-kB expr up)
C#CCn1c2ccccc2c(=O)n1C(C)CBr (stereo not drawn)	ssDAF12 agonist 1.1 (no result: APP 5'UTR act, NF-kB expr up)
O=C(NCCc1c[nH]c2ccccc12)OCc1cn(Cc2ccc(F)c(F)c2)nn1	none (no result: APP 5'UTR act, NF-kB expr up)
Cc1ccc(C)c(Nc2nc(N)c3ccccc3n2)c1	APP 5'UTR act 184, hgDAF12 agonist 12
O=C(O)c1ccc(N/N=C/c2ccnc3ccccc23)cc1	none (no result: APP 5'UTR act, NF-kB expr up)
CC(C)n1c(O)c(/C=C2\C=Nc3ccccc32)sc1=Nc1ccccc1	none
Cc1ccc2nc(-c3ccc(Cl)cc3)c(Cc3ccsc3)n2c1	hgDAF12 agonist 13 (no result: APP 5'UTR act, NF-kB expr up)
Cc1ccc2nc(-c3ccc(S(=O)(=O)N4CCOCC4)cc3)cn2c1	none (no result: hcDAF12 agonist, hgDAF12 agonist, ssDAF12 agonist)
O=C(O)C1C2C=CC(C3CC23)C1C(=O)N1CCc2ccccc21 (stereo not drawn)	none
N/C(=N\NC(=O)c1ccc(F)cc1)c1cc2ccccc2oc1=O	none
COC(=O)[C@]1(CNC(=O)C(F)(F)F)CC(=O)N(C)[C@@H]1c1ccccc1	none (no result: APP 5'UTR act, NF-kB expr up)
Cc1ccc2nc(-c3ccc(F)cc3)c(Cc3ccsc3)n2c1	hgDAF12 agonist 10 (no result: APP 5'UTR act, NF-kB expr up)
O=C(OCCN1CCN(C2CN(Cc3cn(Cc4cccc(F)c4)nn3)S(=O)(=O)C2)CC1)c1cc2ccccc2o1 (stereo not drawn)	none (no result: APP 5'UTR act, NF-kB expr up)
CCOC(=O)Cc1nc(N2CCN(CCO)CC2)c2c(C)c(C(=O)OCC)sc2n1	none (no result: APP 5'UTR act, NF-kB expr up)
O=C(CSc1ccc(-c2ccccc2)nn1)c1cccs1	hgDAF12 agonist 12
COC(=O)c1nn(-c2ccc3c(c2)OCO3)cc1O	none
COc1cccc(-c2cc(C(=O)N3C(C)CCCC3C)no2)c1 (stereo not drawn)	hcDAF12 agonist 5.9, NF-kB expr up 3.3
Cc1cc(Nc2ncc(Cl)cc2Cl)n(-c2ccccc2)n1	none
CC1=N/C(=C\c2ccc(OC(C)C)cc2)C(=O)N1c1ccc(C(=O)O)cc1	ssDAF12 agonist 1.9
O=C(CCN1C(=O)/C(=C\c2cccc(Br)c2)SC1=S)NCCCN1CCOCC1	hcDAF12 agonist 6.0 (no result: APP 5'UTR act, NF-kB expr up)
CCCCOCCCNC(=O)C[C@H]1C[C@@]2(C(=O)OC)C(=C[C@H](C(C)C)O[C@@H]2C2CC2)N(Cc2ccc3c(c2)OCO3)C1=O	none (no result: APP 5'UTR act, NF-kB expr up)
O=[N+]([O-])c1ccc(O)c(C2=NNC(c3ccccc3F)C2)c1 (stereo not drawn)	none (no result: APP 5'UTR act, NF-kB expr up)
Cc1ccc2nc3sc(C(=O)N4CCN(C)CC4)cc3cc2c1	none (no result: APP 5'UTR act, NF-kB expr up)
CCc1ccc(NC(=O)c2ccccc2NC(=O)C2CCCO2)cc1 (stereo not drawn)	hgDAF12 agonist 13
COc1cccc(-c2nc(=S)c3c(n2Cc2ccco2)CCCC3)c1	none
CC(C)OC(=O)CC(=O)CSc1nc2c(cc1C#N)CCCCC2	NF-kB expr up 4.3
CC1=CC(C)(C)N(S(=O)(=O)c2ccc(C)cc2)c2cc(C)ccc21	NF-kB expr up 4.4
Nc1[nH]c(C(=O)c2ccccc2)c(-c2cccnc2)c1C(=O)NCCc1c[nH]c2ccccc12	none (no result: APP 5'UTR act, NF-kB expr up)
CCc1cc(C(=O)Cc2nc3ccccc3s2)c(O)cc1OCC(=O)O	ssDAF12 agonist 0.9 (no result: APP 5'UTR act, NF-kB expr up)
N/C(=N\NC(=O)c1cccs1)c1cc2ccccc2oc1=O	hgDAF12 agonist 11
O=c1c(/C=N/Nc2ccccc2)c(Sc2nnnn2-c2ccccc2)nc2ccccn12	hcDAF12 agonist 6.3, hgDAF12 agonist 12
O=C(CN(Cc1ccccc1)C(=O)c1csnn1)NCc1ccc2c(c1)OCO2	hcDAF12 agonist 5.8 (no result: APP 5'UTR act, NF-kB expr up)
COc1ccccc1C1=NOC(Cn2c(=O)c3c(ncn3C)n(C)c2=O)C1 (stereo not drawn)	ssDAF12 agonist 0.9
O=C(O)c1ccc(S(=O)(=O)NN=Cc2c[nH]c3ccccc23)cc1	none (no result: APP 5'UTR act, NF-kB expr up)
CC(C)Oc1cccc(C(=O)N2CCCC2)c1	ssDAF12 agonist 1.1 (no result: NF-kB expr up)
CCn1c(C)nc2cc(C(=O)NNC(=S)Nc3ccccc3)ccc21	APP 5'UTR act 185
Cn1c(CN2CCN(c3cccc(Cl)c3)CC2)nc2ccccc21	hcDAF12 agonist 5.8
N#Cc1c(NC(=O)c2ccco2)sc2c1CCC2	hgDAF12 agonist 11 (no result: APP 5'UTR act, NF-kB expr up)
Cc1cc(C(=O)CSc2nc3ccccc3[nH]2)c(C)n1CC1CCCO1 (stereo not drawn)	APP 5'UTR act 189
CC1CCCCC12NC(=O)N(CC(=O)N1CCc3ccccc31)C2=O (stereo not drawn)	hcDAF12 agonist 5.8 (no result: APP 5'UTR act, NF-kB expr up)
C/C(Cn1cnc([N+](=O)[O-])n1)=N\NC(=O)c1ccc(F)cc1	none
Cc1cc(Nc2cnc3ccccc3n2)n(-c2ccccc2)n1	ssDAF12 agonist 1.9
CCCCCCCCN1C(=O)[C@@H](CC(=O)NCC2CCCCC2)C[C@@]2(C(=O)OC)C1=C[C@H](C(C)C)O[C@@H]2C1CC1	none (no result: APP 5'UTR act, NF-kB expr up)
COc1ccc(-c2cc(C(=O)N3CCOCC3)no2)cc1	ssDAF12 agonist 1.3 (no result: APP 5'UTR act, NF-kB expr up)
Clc1ccc2nc(-c3ccccn3)c(Nc3ccc4c(c3)OCO4)n2c1	hgDAF12 agonist 13
